PubChem BioAssay (NCATS)
Results filed as inconclusive are left out. Activity calls are given as the source filed them. Unless noted, the call rests on the fitted dose curve; in most records, active means well fitted curve in the direction sought with a large enough effect; inconclusive means small, poorly fitted or top-dose-only effect, or another doubt; inactive means no such curve, though single readings can be large; an effect the other way counts as inactive or inconclusive.

Legend:
[1] = Validation of Assay for Modulators of Lamin A Splicing (AID 1459; active means well fitted curve in the direction sought with a large enough effect in the signal ratio; the % refers to the signal ratio;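 further: cells exposed to compound for two days before reading; 0% is about no effect; ratio rise marks activators and ratio drop marks inhibitors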); conditions: Lamin A splicing dual RFP/GFP fluorescence reporter; series mostly up to 9.22 µM
Summary of the method: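 S3 HeLa stably expressing lamin A-EGFP splicing minigene and DsRed2, 600 cells/well in Opti-MEM with 2% FBS, treated 48 h at 37C; laser-scanning cytometry gives GFP/RFP total intensity ratio; ancitabine positive control, 0.5% DMSO vehicle.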

[2] = qHTS Assay for Lipid Storage Modulators (AID 1519; calls by dose curve; on activity change, negative = inhibition: on the % scale 0 is the no-effect control and ±100 the full control effect); conditions: Drosophila S3 cells, BODIPY lipid droplet/cell ratio, laser cytometry, cells loaded with oleic acid; for activity change, negative = inhibition: at 57.5 µM (top of the series)
Summary of the method: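 Cells seeded at 5,000 per well were treated with compounds over a concentration series and loaded with oleic acid (400 uM, as added). Lipid droplet fluorescence (488 nm excitation, 500-530 nm channel) was read by laser-scanning cytometry and normalized to 20 uM Triacsin C.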

[3] = molecular target: DNA repair nuclease/redox regulator APEX1 (Homo sapiens) (UniProt P27695); experiment: qHTS Validation Assay for Inhibitors of the Human Apurinic/apyrimidinic Endonuclease 1 (APE1) (AID 1705;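 further: TAMRA fluorescence gain over two minutes as APE1 cuts a quenched THF abasic duplex; on the % scale 0 is the no-effect control and ±100 the full control effect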); conditions: purified APE1 endonuclease activity, fluorescence, titration; series mostly up to 57.1 µM
DNA repair nuclease/redox regulator APEX1 (Homo sapiens), sequence (P27695 whole entry, looked up): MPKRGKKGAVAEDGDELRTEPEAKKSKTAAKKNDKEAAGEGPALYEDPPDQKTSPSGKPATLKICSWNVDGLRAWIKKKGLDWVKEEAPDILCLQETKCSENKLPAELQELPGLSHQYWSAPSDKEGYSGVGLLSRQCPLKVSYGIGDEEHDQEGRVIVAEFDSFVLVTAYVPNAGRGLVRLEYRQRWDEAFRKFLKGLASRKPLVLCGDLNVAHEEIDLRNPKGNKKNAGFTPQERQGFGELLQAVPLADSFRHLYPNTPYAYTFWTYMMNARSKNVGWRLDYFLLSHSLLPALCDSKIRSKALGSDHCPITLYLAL
Summary of the method: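 Fluorogenic double-stranded THF abasic-site substrate (5'-TAMRA/3'-BHQ-2), 50 nM final. Enzyme preincubated with compound 15 min at room temperature, then substrate added. Kinetic fluorescence (ex 525/em 598 nm) read three times at 60 s intervals; activity taken as third-minus-first read difference.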

[4] = Counterscreen for APE1 Inhibitors: Fluorescent Dye Displacement Validation Assay (AID 1707); conditions: fluorescent dye displacement from DNA; series mostly up to 57.1 µM;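 further: plate controls were ThO with dsDNA and no compound for no effect and ThO without dsDNA for full effect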
Summary of the method: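 Counterscreen flags promiscuous DNA binders: compounds displacing ThO from duplex DNA (abasic THF site, 50 nM) reduce 540 nm emission (480 nm excitation). ThO 250 nM final; Tris-HCl pH 7.5 with NaCl, MgCl2 and Tween-20.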

[5] = molecular target: Endonuclease 4 (Escherichia coli (strain K12)) (UniProt P0A6C1); experiment: Counterscreen for APE1 Inhibitors: qHTS Validation Assay for Inhibitors of Endonuclease IV (AID 1708); further: on the % scale 0 is the no-effect control and ±100 the full control effect; conditions: E. coli endonuclease IV, DNA cleavage fluorescence; series mostly up to 57.1 µM
Summary of the method: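 Read-out: fluorescence rise (ex 525/em 598 nm) from incision of a TAMRA/BHQ-2 double-stranded THF abasic-site substrate (50 nM), measured kinetically; third-minus-first read difference gave reaction progress. Enzyme 2 nM.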

[6] = qHTS for differential inhibitors of proliferation of Plasmodium falciparum line Dd2 (AID 1882); conditions: Potency: Plasmodium falciparum Dd2 proliferation inhibition; series mostly up to 28.7 µM;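 further: compound exposure of 72 h on infected erythrocytes; plate controls were DMSO vehicle for no effect and 0.29 µM artemisinin for full effect; nearly all actives have a fitted effect of over 65% in size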
Summary of the method: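 RBC culture, 0.3% parasitemia / 2.5% Hct final; cpd added by pin tool in DMSO; 72 h, 37 C, 5% CO2; lysis buffer + SYBR Green I, o/n RT dark; FI 485/535; norm. to artemisinin 0.29 uM and DMSO.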

[7] = molecular target: ATP-dependent DNA helicase Q1 (Homo sapiens) (UniProt P46063); experiment: qHTS Validation Assay for Inhibitors of RecQ-Like Dna Helicase 1 (RECQ1) (AID 2353); conditions: recombinant RECQ1 helicase DNA unwinding assay; series mostly up to 25.6 µM;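 further: plate controls were DMSO vehicle for no effect and enzyme-free control for full effect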
ATP-dependent DNA helicase Q1 (Homo sapiens), sequence (P46063 whole entry, looked up): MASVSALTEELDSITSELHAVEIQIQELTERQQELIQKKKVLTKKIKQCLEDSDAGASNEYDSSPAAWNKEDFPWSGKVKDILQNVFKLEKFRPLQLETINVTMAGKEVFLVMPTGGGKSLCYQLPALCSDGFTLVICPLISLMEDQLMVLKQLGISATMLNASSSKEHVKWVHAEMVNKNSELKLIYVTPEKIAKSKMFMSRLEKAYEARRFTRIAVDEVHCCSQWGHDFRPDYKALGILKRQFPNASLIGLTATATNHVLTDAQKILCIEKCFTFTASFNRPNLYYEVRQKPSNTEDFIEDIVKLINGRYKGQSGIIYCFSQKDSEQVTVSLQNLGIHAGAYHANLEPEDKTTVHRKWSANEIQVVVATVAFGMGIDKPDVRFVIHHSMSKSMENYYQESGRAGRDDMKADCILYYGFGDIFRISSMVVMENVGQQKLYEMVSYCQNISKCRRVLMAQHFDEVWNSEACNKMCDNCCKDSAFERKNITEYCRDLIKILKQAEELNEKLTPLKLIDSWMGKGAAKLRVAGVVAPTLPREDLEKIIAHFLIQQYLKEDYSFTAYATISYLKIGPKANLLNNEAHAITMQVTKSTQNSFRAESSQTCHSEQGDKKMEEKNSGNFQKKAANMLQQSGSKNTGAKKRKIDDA
Summary of the method: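 RECQ1T1 50 nM; forked duplex (20 bp + 30-nt ss tails) 200 nM, ATP 2 mM final; pH 8.0, 2 mM MgCl2, 2.5 ug/ml poly(dI-dC); 15 min compound preincubation; discontinuous kinetic read over 2 h at RT.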

[8] = Validation screen for small molecules that induce DNA re-replication in MCF 10A normal breast cells (AID 463097); conditions: MCF 10A cells, DNA re-replication phenotype imaging; series mostly up to 46.1 µM; further: 0% is about no effect; nearly all actives have a fitted effect of over 60% in size
Summary of the method: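 MCF 10A cells exposed to compound 48 hr at 37 C, 5% CO2, then Hoechst-stained 40 min. Laser-scanning imaging of nuclear DNA content (405 nm ex, 500-530 nm em); re-replication scored as rise in nuclei with elevated fluorescence intensity.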

[9] = molecular target: M-phase phosphoprotein 8 (Homo sapiens) (UniProt Q99549); experiment: qHTS Validation Assay for Inhibitors for MPP8 Chromodomain Interactions with Methylated Histone Tails (AID 488949); conditions: AlphaScreen MPP8 binding to H3K9me3 peptide; series mostly up to 114 µM; further: top concentration of the series differs between compounds; on the % scale 0 is the no-effect control and ±100 the full control effect; nearly all actives have a fitted effect of over 55% in size
M-phase phosphoprotein 8 (Homo sapiens), sequence (Q99549 whole entry, looked up): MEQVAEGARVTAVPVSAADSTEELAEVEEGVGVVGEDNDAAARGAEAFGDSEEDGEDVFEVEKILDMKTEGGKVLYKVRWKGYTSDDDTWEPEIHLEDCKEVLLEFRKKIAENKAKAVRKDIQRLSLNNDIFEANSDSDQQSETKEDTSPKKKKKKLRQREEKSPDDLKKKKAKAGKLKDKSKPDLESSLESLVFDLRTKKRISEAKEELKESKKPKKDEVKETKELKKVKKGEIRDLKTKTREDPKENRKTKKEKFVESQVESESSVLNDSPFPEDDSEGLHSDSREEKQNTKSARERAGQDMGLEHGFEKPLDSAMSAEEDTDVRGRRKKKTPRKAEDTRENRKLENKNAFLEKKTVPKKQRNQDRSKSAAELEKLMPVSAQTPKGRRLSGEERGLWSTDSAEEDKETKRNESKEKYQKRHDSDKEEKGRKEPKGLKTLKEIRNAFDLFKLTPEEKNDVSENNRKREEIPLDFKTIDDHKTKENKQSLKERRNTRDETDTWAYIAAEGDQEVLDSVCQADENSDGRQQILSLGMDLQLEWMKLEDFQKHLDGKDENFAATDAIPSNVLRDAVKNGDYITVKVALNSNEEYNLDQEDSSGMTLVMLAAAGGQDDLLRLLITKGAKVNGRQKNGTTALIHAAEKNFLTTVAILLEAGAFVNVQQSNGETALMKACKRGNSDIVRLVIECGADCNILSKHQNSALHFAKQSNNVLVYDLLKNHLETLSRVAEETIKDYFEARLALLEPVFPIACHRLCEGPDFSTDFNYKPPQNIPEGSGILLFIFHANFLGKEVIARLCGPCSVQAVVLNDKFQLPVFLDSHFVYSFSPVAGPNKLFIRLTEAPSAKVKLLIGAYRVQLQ
Summary of the method: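 MPP8 (50 nM) was pre-bound to 50 nM biotinylated H3(1-18)K9me3 peptide in PBS pH 7.4 with 0.01% Tween-20. Compounds were then added for 30 min at room temperature, and complex disruption was read by AlphaScreen with streptavidin donor and nickel-chelate acceptor beads.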

[10] = molecular target: Transient receptor potential cation channel subfamily V member 1 (Homo sapiens) (UniProt Q8NER1); experiment: HTS Assay for Compounds that Act as Enhancers of the Vanilloid Receptor 1 (AID 488979); conditions: TRPV1-expressing cells, enhancer of channel activity, stimulated with capsaicin at EC20; series mostly up to 41.7 µM; further: 0% is about no effect
Transient receptor potential cation channel subfamily V member 1 (Homo sapiens), sequence (Q8NER1 whole entry, looked up): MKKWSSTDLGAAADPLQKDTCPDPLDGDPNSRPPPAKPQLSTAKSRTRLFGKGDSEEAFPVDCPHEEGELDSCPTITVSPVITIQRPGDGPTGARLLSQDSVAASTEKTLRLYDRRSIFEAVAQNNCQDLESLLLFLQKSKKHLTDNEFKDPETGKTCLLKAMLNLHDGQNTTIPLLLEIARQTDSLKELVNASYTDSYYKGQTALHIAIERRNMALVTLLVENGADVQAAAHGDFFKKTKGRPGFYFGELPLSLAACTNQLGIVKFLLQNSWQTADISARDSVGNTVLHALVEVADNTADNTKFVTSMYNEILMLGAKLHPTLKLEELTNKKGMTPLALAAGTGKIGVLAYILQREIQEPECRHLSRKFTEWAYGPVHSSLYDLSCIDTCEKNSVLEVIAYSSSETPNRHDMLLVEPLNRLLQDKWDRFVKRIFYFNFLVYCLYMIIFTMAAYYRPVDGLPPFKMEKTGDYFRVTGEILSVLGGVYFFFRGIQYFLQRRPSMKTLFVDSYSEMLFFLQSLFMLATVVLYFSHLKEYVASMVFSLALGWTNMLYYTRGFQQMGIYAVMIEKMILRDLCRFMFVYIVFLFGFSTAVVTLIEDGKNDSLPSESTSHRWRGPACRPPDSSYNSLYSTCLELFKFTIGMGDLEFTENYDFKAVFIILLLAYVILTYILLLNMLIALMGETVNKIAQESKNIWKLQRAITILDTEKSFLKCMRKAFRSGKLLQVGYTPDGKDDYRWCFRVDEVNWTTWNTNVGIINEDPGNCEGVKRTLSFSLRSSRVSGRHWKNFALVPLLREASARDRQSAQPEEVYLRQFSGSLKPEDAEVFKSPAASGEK
Summary of the method: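 TRPV1 cells loaded with Fluo-8 calcium dye; compound added and Ca2+ signal (ex 480/em 520 nm) followed 3 min, then capsaicin at EC20 added and read 2 more min to detect enhancement.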

[11] = molecular target: Galactokinase (Homo sapiens) (UniProt P51570); experiment: qHTS Validation Assay for Inhibitors of Human Galactokinase (GALK) (AID 493189); conditions: purified human GALK enzyme activity, qHTS 7-point titration; series mostly up to 57.5 µM; further: 0% is about no effect
Galactokinase (Homo sapiens), sequence (P51570 whole entry, looked up): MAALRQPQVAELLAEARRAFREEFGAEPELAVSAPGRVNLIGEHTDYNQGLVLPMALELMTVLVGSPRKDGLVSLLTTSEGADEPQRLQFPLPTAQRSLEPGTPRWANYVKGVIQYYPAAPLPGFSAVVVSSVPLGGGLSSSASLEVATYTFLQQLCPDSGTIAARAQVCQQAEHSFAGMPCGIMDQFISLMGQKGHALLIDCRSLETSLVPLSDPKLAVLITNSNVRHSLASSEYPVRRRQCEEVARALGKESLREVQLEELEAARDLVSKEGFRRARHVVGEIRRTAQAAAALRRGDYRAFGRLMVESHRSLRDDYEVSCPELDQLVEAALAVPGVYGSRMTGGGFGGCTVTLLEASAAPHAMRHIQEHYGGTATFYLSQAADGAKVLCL
Summary of the method: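 GALK (5 nM) with 35 uM ATP and 100 uM galactose in HEPES pH 8.0 with MgCl2, NaCl, DTT and BSA. Reaction ran 1 h at room temperature. Residual ATP read by Kinase-Glo Plus luminescence.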

[12] = Validation screen for small molecules that induce DNA re-replication in SW480 colon adenocarcinoma cells (AID 504364); conditions: DNA re-replication phenotype (high-content imaging); series mostly up to 46.1 µM; further: 0% is about no effect
Summary of the method: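 Hoechst-stained SW480 nuclei, imaged at 405 nm excitation after 48 hr compound exposure, were counted for elevated DNA content as the re-replication signal.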

[13] = Primary qHTS for inhibitors of nuclear receptor binding SET domain protein 2 (NSD2) in an isogenic RCH-ACV NSD2 p.E1099K mutant (9B) (AID 1645876); conditions: RCH-ACV NSD2 E1099K (9B) viability, CellTiter-Glo, 72 h; series mostly up to 44.9 µM; further: potency means the concentration at half of the fitted maximal effect; nearly all actives have a fitted effect of over 70% in size
[14] = Primary qHTS for inhibitors of nuclear receptor binding SET domain protein 2 (NSD2) in an RCH-ACV wild type WT cells (2C) (AID 1645877); conditions: RCH-ACV (leukaemia line) NSD2 WT (2C) viability, CellTiter-Glo, 72 h; series mostly up to 44.9 µM; further: potency means the concentration at half of the fitted maximal effect; nearly all actives have a fitted effect of over 70% in size
[15] = molecular target: Glutathione peroxidase 1 (Homo sapiens) (UniProt P07203); experiment: Primary qHTS Assay for Inhibitors of Recombinant Selenoprotein Glutathione Peroxidase 1 (GPX1) (AID 1845191); conditions: recombinant GPX1, GR-coupled NADPH fluorescence, 15 min; series mostly up to 48.8 µM; further: nearly all actives have a fitted effect of over 65% in size
Glutathione peroxidase 1 (Homo sapiens), sequence (P07203 whole entry, looked up): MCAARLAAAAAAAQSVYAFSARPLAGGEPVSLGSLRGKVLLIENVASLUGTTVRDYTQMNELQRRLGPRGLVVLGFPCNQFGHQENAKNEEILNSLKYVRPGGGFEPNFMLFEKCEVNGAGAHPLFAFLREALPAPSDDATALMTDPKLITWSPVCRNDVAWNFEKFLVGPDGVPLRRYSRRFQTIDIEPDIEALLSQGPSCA
Summary of the method: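 GR-coupled readout: NADPH consumption tracked by fluorescence, ex 340/em 450 nm, at t=0 and after 15 min at RT. Final mix 10 nM GPX1, 1 mM GSH, 0.5 mM CHP, 0.5 mM NADPH, 100 nM GR, 0.01% BSA, following 30 min enzyme–compound preincubation.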

[16] = qHTS drug screen for cell cycle checkpoint inhibitors in PARPi-resistant BRCA-mutant ovarian cancer cell lines. (AID 1963452; calls by dose curve); conditions: PEO1/OlaR viability, CellTiter-Glo luminescence, 96 h, stronger effect = lower value
Summary of the method: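 PEO1, PEO4 and PEO1/OlaR ovarian cancer cells, 600 per well, exposed 96 h at 37C to a dilution series. Viability read by CellTiter-Glo luminescence, normalized to DMSO and empty wells; activity summarized as Z-AUC.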

[17] = qHTS assay to identify inhibitors of the type 1 interferon - major histocompatibility complex class I in skeletal muscle: Counter screen cell viability and HiBit confirmation (AID 1347412); conditions: iHSKM muscle cells + IFN-b, HiBiT or CellTiter-Glo, 24 h; for activity change, negative = inhibition: at 45.9 µM (top of the series); further: potency means the concentration at half of the fitted maximal effect; on activity change, negative = inhibition: on the % scale 0 is the no-effect control and ±100 the full control effect; on all read-outs here: nearly all actives have a fitted effect of over 60% in size
Summary of the method: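 CRISPR HLA-B*08:01-HiBit immortalized human myoblasts (C25cl48) stimulated with 4 ng/ml IFN-beta and compounds (12-point 1:3, top 46 uM final) for 24 h at 37 C. Duplicate plates read by HiBit lytic luminescence or CellTiter Glo ATP.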

[18] = molecular target: Thyrotropin receptor (Homo sapiens) (UniProt P16473); experiment: qHTS Assay for Antagonists of the Thyroid Stimulating Hormone Receptor (AID 488980); conditions: TSHR-expressing cells, cAMP antagonist read-out; series mostly up to 57.5 µM; further: 0% is about no effect
Thyrotropin receptor (Homo sapiens), sequence (P16473 whole entry, looked up): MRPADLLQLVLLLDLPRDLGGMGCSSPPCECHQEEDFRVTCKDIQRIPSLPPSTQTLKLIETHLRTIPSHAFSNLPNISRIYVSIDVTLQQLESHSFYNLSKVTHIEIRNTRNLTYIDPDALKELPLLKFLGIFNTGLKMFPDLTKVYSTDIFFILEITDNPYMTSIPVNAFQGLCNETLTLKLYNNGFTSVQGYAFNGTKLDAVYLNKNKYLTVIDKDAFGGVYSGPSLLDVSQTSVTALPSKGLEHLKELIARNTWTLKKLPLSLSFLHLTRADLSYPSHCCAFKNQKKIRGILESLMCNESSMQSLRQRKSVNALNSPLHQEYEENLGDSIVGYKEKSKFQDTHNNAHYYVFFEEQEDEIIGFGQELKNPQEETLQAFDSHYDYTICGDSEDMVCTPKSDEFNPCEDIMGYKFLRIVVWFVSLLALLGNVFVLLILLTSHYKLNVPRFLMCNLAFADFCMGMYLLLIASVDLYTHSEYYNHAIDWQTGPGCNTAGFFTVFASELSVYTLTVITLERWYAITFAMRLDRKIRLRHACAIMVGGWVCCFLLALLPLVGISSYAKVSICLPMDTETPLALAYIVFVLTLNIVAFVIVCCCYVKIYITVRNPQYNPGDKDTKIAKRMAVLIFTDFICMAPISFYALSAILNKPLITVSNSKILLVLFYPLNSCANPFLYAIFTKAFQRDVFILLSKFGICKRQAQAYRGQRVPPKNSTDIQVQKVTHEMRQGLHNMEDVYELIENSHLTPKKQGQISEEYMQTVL
Summary of the method: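 TSHR-transfected HEK293 cells (2000/well) in HEPES-buffered HBSS with 70 uM RO 20-1724 were stimulated with 4 nM TSH (EC80, final) in the presence of compound. cAMP was measured by HTRF competition after lysis and 30 min at RT.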

[19] = molecular target: Phospholipid hydroperoxide glutathione peroxidase GPX4 (Homo sapiens) (UniProt P36969); experiment: Primary qHTS Assay for Inhibitors of Recombinant Selenoprotein Glutathione Peroxidase 4 (GPX4) (AID 1845192); conditions: recombinant GPX4, GR-coupled NADPH fluorescence, 15 min; series mostly up to 50 µM; further: nearly all actives have a fitted effect of over 65% in size; further: potency means the concentration at half of the fitted maximal effect
Phospholipid hydroperoxide glutathione peroxidase GPX4 (Homo sapiens), sequence (P36969 whole entry, looked up): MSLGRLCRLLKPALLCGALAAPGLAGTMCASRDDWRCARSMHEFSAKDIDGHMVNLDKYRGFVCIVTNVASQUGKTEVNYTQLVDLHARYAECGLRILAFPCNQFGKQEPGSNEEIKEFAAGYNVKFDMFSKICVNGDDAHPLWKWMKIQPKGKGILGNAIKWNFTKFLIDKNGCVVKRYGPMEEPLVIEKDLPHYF
Summary of the method: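 Steps: GPX4 plus compound, 30 min RT; add GR/GSH/NADPH master mix; start with cumene hydroperoxide; read 340/450 nm fluorescence at 0 and 15 min. Finals were 200 nM GPX4, 1 mM GSH, 0.5 mM CHP, 0.5 mM NADPH, 100 nM GR.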

[20] = measured here: cell count channel max response
[21] = measured here: lipid channel max response
[22] = measured here: PEO1 parental Z-AUC

Cc1cn([C@H]2C[C@@H](N=[N+]=[N-])[C@@H](CO)O2)c(=O)[nH]c1=O
-9.17%: max response [2, 20]
inactive: outcome [1] | activity change, negative = inhibition [2] 0.117% | Potency [3] | Potency [4] | outcome [5] | Potency [6] | Potency [7] | outcome [8] | Potency [9] | outcome [10] | outcome [11] | outcome [12]
-8.16%: max response [2, 21]

CCCc1cc(C(=O)N[C@H](Cc2ccc(-c3cccc(OC(F)(F)F)c3)nc2)C(=O)N[C@@H]2CCNC2)sc1C
-0.801: Z-AUC [16, 22]
inactive: Potency [15] | Z-AUC [16] -0.805
-0.851: Z-AUC ([16]; measured here: PEO4 Z-AUC)
active: Potency [13] 6.61 µM | Potency [14] 5.9 µM | Potency ([17]; Viability) 35.2 µM

O=C1NC(=O)[C@@H](c2c[nH]c3ccccc23)[C@H]1c1cn2c3c(cccc13)CCC2
-0.711: Z-AUC ([16]; measured here: PEO4 Z-AUC)
active: Potency [13] 1.18 µM | Potency [14] 0.934 µM
-0.673: Z-AUC [16, 22]
inactive: Potency [15] | Z-AUC [16] -1.13 | activity change, negative = inhibition ([17]; Viability) -10.9%

CC(=O)O[C@H]1C[C@@H]2CCC3C(CC[C@@]4(C)[C@H]3C[C@H]([N+]3(C)CCCCC3)[C@@H]4OC(C)=O)[C@@]2(C)C[C@@H]1[N+]1(C)CCCCC1 (stereo partly drawn)
-31.3%: max response [2, 21]
-31.8%: max response [2, 20]
inactive: outcome [1] | activity change, negative = inhibition [2] 0.655% | Potency [3] | Potency [4] | outcome [5] | Potency [6] | Potency [7] | outcome [8] | Potency [9] | outcome [10] | outcome [18] | outcome [11] | outcome [12]

COc1cc(=O)n(C)c2c(OCC(O)C(C)(C)O)cccc12 (stereo not drawn)
inactive: outcome [1] | Potency [3] | Potency [4] | outcome [5] | Potency [6] | Potency [7] | outcome [8] | Potency [9] | outcome [10] | outcome [18] | outcome [11] | outcome [12]

Nc1ncnc2c1ncn2[C@@H]1O[C@H](C(=O)NC2CC2)[C@H](O)[C@H]1O
inactive: outcome [1] | Potency [3] | Potency [4] | outcome [5] | Potency [6] | Potency [7] | outcome [8] | Potency [9] | outcome [10] | outcome [18] | outcome [11] | outcome [12]

COC1CC(C(=O)c2ccc3c(N)ncc(-c4ccc(-c5cnn(C)c5)cc4)c3n2)C1 (stereo not drawn)
inactive: Potency [15] | Potency [19] | Z-AUC [16] -1.33 | activity change, negative = inhibition ([17]; Viability) 4.77%
-1.16: Z-AUC [16, 22]
-1.1: Z-AUC ([16]; measured here: PEO4 Z-AUC)
active: Potency [13] 1.48 µM | Potency [14] 0.0417 µM

CNc1ncnc2c1ncn2[C@@H]1O[C@H](CO)[C@H](O)[C@H]1O
inactive: outcome [1] | Potency [3] | Potency [4] | outcome [5] | Potency [6] | Potency [7] | Potency [9] | outcome [10] | outcome [18] | outcome [11] | outcome [12]

N#CCC1(n2cc(-c3ncnc4[nH]ccc34)cn2)CN(C2CCN(C(=O)c3ccnc(C(F)(F)F)c3F)CC2)C1
active: Potency [14] 18.6 µM | Potency [19] 20.2 µM | Potency ([17]; HiBiT) 1.57 µM
inactive: Z-AUC [16] -0.205 | activity change, negative = inhibition ([17]; Viability) 14.7%
-0.617: Z-AUC ([16]; measured here: PEO4 Z-AUC)
-0.513: Z-AUC [16, 22]
